Data from PubChem BioAssay AID1159580 (chemical genetic matrix, 2015).
Several values for one entry are separate records, joined by “and”; a condition that tells them apart may be missing. Equal values may be shown once. Screen size: about 5,500 compounds; about 2,000 (36%) were called active. Another 18% or so got no clear call; they are omitted. Cut-off read from the data, not from the text of the source: active = normalized growth mostly below about 0.91 (no sharp cut-off); inconclusive = no clear call, values can overlap the other calls; inactive = mostly above about 0.92. The list shows a part of the results.

Assay: chemical genetic growth profiling, strain panel (AID 1159580);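 note: tested at 20 µM; growth read once vehicle control cultures reached saturation at 30 °C; 1 = growth at the plate median or of vehicle wells; lower values mean less growth of the strain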
Conditions: S. cerevisiae deletion strains, growth OD

Measured: normalized growth

OCC(O)C(O)C(O)CO (stereo unspecified)
inactive: locus YAL021C, strain ccr4, active compounds read low 1.01 | locus YAL026C, strain drs2, active compounds read low 1.02 and 1.01 | locus YAL030W, strain snc1, active compounds read low 1.03 and 0.992 | locus YBL061C, strain skt5, active compounds read low 1.02 and 0.994 | locus YBR009C, strain hhf1, active compounds read low 1.02 and 0.989 | locus YBR021W, strain FUR4, active compounds read low 1.07 | locus YBR023C, strain chs3, active compounds read low 1.03 and 0.999 | locus YBR171W, strain sec66, active compounds read low 1.06 and 0.99 | locus YBR229C, strain ROT2, active compounds read low 0.964 | locus YBR231C, strain swc5, active compounds read low 1.03 and 0.994 | locus YBR279W, strain paf1, active compounds read low 1.01 and 0.998 | locus YCL011C, strain gbp2, active compounds read low 1.03 and 1.01 | locus YCL016C, strain dcc1, active compounds read low 1.03 and 0.99 | locus YCL029C, strain bik1, active compounds read low 0.985 | locus YCL061C, strain MRC1, active compounds read low 1.03 | locus YCL069W, strain vba3, active compounds read low 1.03 and 0.994 | locus YCR088W, strain abp1, active compounds read low 1.02 and 0.991 | locus YDL005C, strain med2, active compounds read low 1.03 and 0.984 | locus YDL035C, strain GPR1, active compounds read low 1.04 | locus YDL040C, strain nat1, active compounds read low 1.02 and 1 | locus YDL074C, strain BRE1, active compounds read low 1.12 | locus YDL101C, strain DUN1, active compounds read low 0.996 | locus YDL134C, strain PPH21, active compounds read low 1.01 | locus YDL185W, strain tfp1, active compounds read low 0.982 | locus YDL192W, strain arf1, active compounds read low 1.02 | locus YDR001C, strain nth1, active compounds read low 1.02 | locus YDR069C, strain doa4, active compounds read low 1.02 and 0.976 | locus YDR101C, strain arx1, active compounds read low 1.05 | locus YDR137W, strain rgp1, active compounds read low 1.09 and 0.983 | locus YDR159W, strain sac3, active compounds read low 1.03 and 1 | locus YDR162C, strain NBP2, active compounds read low 0.971 | locus YDR195W, strain ref2 1.04 and 0.983 | locus YDR297W, strain sur2, active compounds read low 1.02 and 1.01 | locus YDR318W, strain mcm21, active compounds read low 0.992 | locus YDR334W, strain swr1, active compounds read low 1.02 and 1 | locus YDR335W, strain msn5, active compounds read low 1.02 and 0.999 | locus YDR388W, active compounds read low 0.995 | locus YDR392W, strain spt3, active compounds read low 1.02 and 0.998 | locus YDR502C, strain sam2, active compounds read low 0.995 | locus YEL003W, strain gim4, active compounds read low 1.03 and 1 | locus YEL037C, strain rad23, active compounds read low 1.01 and 1 | locus YEL061C, strain CIN8 (second series), active compounds read low 1.03 and 0.998 | locus YEL061C, strain CIN8, active compounds read low 1.01 | locus YER015W, strain faa2, active compounds read low 1.02 and 1 | locus YER016W, strain bim1, active compounds read low 1.03 and 0.982 | locus YER110C, active compounds read low 0.983 | locus YER111C, strain swi4, active compounds read low 1.05 and 0.999 | locus YER155C, strain BEM2 (second series), active compounds read low 1.05 and 0.987 | locus YER155C, strain BEM2, active compounds read low 1 | locus YER167W, strain BCK2, active compounds read low 1.01 | locus YFR010W, strain ubp6, active compounds read low 1.02 and 1 | locus YGL078C, strain dbp3, active compounds read low 1.01 | locus YGL086W, strain mad1, active compounds read low 1.05 | locus YGL167C, strain pmr1, active compounds read low 1.04 and 1 | locus YGL173C, strain kem1, active compounds read low 1.03 and 0.996 | locus YGL227W, strain vid30, active compounds read low 1.02 and 0.98 | locus YGL240W, strain doc1, active compounds read low 1.03 and 1.01 | locus YGL248W, strain PDE1, active compounds read low 0.999 | locus YGL253W, strain hxk2, active compounds read low 1.02 and 1.01 | locus YGR135W, strain pre9, active compounds read low 0.984 | locus YGR229C, strain SMI1, active compounds read low 1.04 | locus YGR252W, strain gcn5, active compounds read low 1.06 | locus YHR013C, strain ard1, active compounds read low 1.04 and 0.994 | locus YHR027C, strain rpn1, active compounds read low 1.03 and 0.991 | locus YHR030C, strain SLT2, active compounds read low 1.03 and 1.02 | locus YHR079C, strain IRE1 (second series), active compounds read low 0.994 | locus YHR079C, strain IRE1, active compounds read low 1.02 and 1.05 | locus YHR094C, strain hxt1, active compounds read low 0.982 | locus YHR129C, strain ARP1, active compounds read low 1.02 | locus YHR142W, strain chs7, active compounds read low 1.04 and 1.02 | locus YHR200W, strain rpn10, active compounds read low 1 | locus YIL066C, strain RNR3, active compounds read low 1.02 | locus YIL073C, strain SPO22, active compounds read low 1.07 | locus YIL125W, strain kgd1, active compounds read low 0.997 | locus YIR030C, strain dcg1, active compounds read low 1 | locus YJL092W, strain hpr5, active compounds read low 1.03 and 1 | locus YJL095W, strain BCK1 (second series), active compounds read low 1.01 and 0.999 | locus YJL095W, strain BCK1, active compounds read low 1.04 and 1.03 | locus YJL115W, strain asf1, active compounds read low 1.04 and 0.983 | locus YJL129C, strain trk1, active compounds read low 1.05 and 0.992 | locus YJL134W, strain LCB3, active compounds read low 0.993 | locus YJL154C, strain vps35, active compounds read low 1.02 and 0.991 | locus YJL164C, strain tpk1, active compounds read low 1.03 and 0.996 | locus YJL166W, strain qcr8, active compounds read low 1.03 and 1.01 | locus YJL168C, strain set2, active compounds read low 0.998 | locus YJL187C, strain SWE1 (second series), active compounds read low 0.995 | locus YJL187C, strain SWE1, active compounds read low 1.04 and 0.996 | locus YJR043C, strain POL32, active compounds read low 1.05 | locus YJR066W, strain TOR1, active compounds read low 0.962 and 0.981 | locus YKL009W, strain mrt4, active compounds read low 1.06 | locus YKL068W, active compounds read low 0.987 | locus YKL085W, strain MDH1 (second series), active compounds read low 1.01 | locus YKL085W, strain MDH1, active compounds read low 1.01 | locus YKL160W, strain elf1, active compounds read low 1.02 and 0.994 | locus YKL190W, strain CNB1, active compounds read low 0.996 | locus YKR001C, strain vps1, active compounds read low 1.02 | locus YKR026C, strain gcn3, active compounds read low 1.03 and 0.989 | locus YKR091W, strain srl3, active compounds read low 1.02 and 0.991 | locus YLL001W, strain dnm1, active compounds read low 1.03 and 1 | locus YLL026W, active compounds read low 1.03 and 0.991 | locus YLL041C, strain sdh2, active compounds read low 1.02 and 0.993 | locus YLR027C, strain aat2, active compounds read low 1.03 and 0.975 | locus YLR039C, strain RIC1, active compounds read low 1.07 | locus YLR058C, strain SHM2, active compounds read low 1 | locus YLR102C, strain apc9, active compounds read low 0.992 | locus YLR113W, strain HOG1, active compounds read low 1.02 and 1.06 | locus YLR221C, strain rsa3, active compounds read low 1.03 and 0.996 | locus YLR258W, strain gsy2, active compounds read low 1.01 and 1 | locus YLR262C, strain YPT6 (second series), active compounds read low 1.05 and 1.02 | locus YLR262C, strain YPT6, active compounds read low 1.02 | locus YLR268W, strain sec22, active compounds read low 1.03 | locus YLR320W, strain mms22, active compounds read low 1.03 and 1.01 | locus YLR330W, strain CHS5, active compounds read low 1.01 | locus YLR342W, strain FKS1 (second series), active compounds read low 1.16 | locus YLR342W, strain FKS1, active compounds read low 1.03 and 0.995 | locus YLR357W, strain rsc2, active compounds read low 1.06 and 0.993 | locus YLR370C, strain arc18, active compounds read low 1.02 and 0.986 | locus YLR371W, strain rom2, active compounds read low 1 | locus YLR384C, strain iki3, active compounds read low 1.03 and 0.966 | locus YLR418C, strain cdc73, active compounds read low 1.05 | locus YML016C, strain PPZ1, active compounds read low 1 | locus YML032C, strain rad52, active compounds read low 0.996 | locus YML120C, strain ndi1, active compounds read low 1.03 and 1 | locus YML124C, strain tub3, active compounds read low 0.99 | locus YMR058W, strain fet3, active compounds read low 1.02 and 1 | locus YMR078C, strain ctf18, active compounds read low 0.998 | locus YMR125W, strain sto1, active compounds read low 1.02 and 1 | locus YMR129W, active compounds read low 1.03 and 0.992 | locus YMR205C, strain PFK2, active compounds read low 1.05 and 0.988 | locus YMR223W, strain ubp8, active compounds read low 1 | locus YMR231W, strain pep5, active compounds read low 1.01 | locus YMR263W, strain SAP30, active compounds read low 1.01 | locus YMR307W, strain GAS1, active compounds read low 1.2 | locus YNL067W, strain RPL9B, active compounds read low 0.991 | locus YNL071W, strain lat1, active compounds read low 1.02 and 1.01 | locus YNL128W, strain TEP1, active compounds read low 1.02 | locus YNL183C, strain NPR1, active compounds read low 0.969 and 0.984 | locus YNL209W, strain ssb2, active compounds read low 1.01 and 0.988 | locus YNL233W, strain BNI4, active compounds read low 1.02 | locus YNL248C, strain rpa49, active compounds read low 1.03 and 1.02 | locus YNL250W, strain rad50, active compounds read low 1 | locus YNL271C, strain bni1, active compounds read low 1.01 | locus YNL298W, strain CLA4, active compounds read low 1.02 | locus YNL307C, strain MCK1, active compounds read low 0.997 | locus YNL322C, strain KRE1 (second series), active compounds read low 1.03 and 0.99 | locus YNL322C, strain KRE1, active compounds read low 1.01 | locus YNR049C, strain mso1, active compounds read low 1.02 and 0.994 | locus YNR052C, strain pop2, active compounds read low 1.01 | locus YOL012C, strain htz1 0.9 | locus YOL147C, strain pex11, active compounds read low 0.994 | locus YOR001W, strain rrp6, active compounds read low 1.01 and 0.998 | locus YOR061W, strain CKA2, active compounds read low 0.989 | locus YOR069W, strain VPS5, active compounds read low 1.01 | locus YOR070C, strain gyp1, active compounds read low 1.01 and 0.994 | locus YOR080W, strain dia2, active compounds read low 1.03 and 0.985 | locus YOR083W, strain WHI5, active compounds read low 1.01 and 0.997 | locus YOR106W, strain vam3, active compounds read low 1.05 and 0.998 | locus YOR136W, strain idh2, active compounds read low 0.992 | locus YOR144C, strain elg1, active compounds read low 0.989 | locus YOR184W, strain ser1, active compounds read low 1 | locus YOR231W, strain MKK1, active compounds read low 1.03 and 1.05 | locus YOR265W, strain rbl2, active compounds read low 1.03 and 0.995 | locus YOR270C, strain vph1, active compounds read low 1.09 and 1.04 | locus YOR290C, strain snf2, active compounds read low 1.04 and 0.997 | locus YOR316C, strain cot1, active compounds read low 0.989 | locus YPL051W, strain arl3, active compounds read low 1.02 and 0.975 | locus YPL078C, strain atp4, active compounds read low 1.02 and 0.992 | locus YPL106C, strain sse1, active compounds read low 1.03 and 0.946 | locus YPL240C, strain hsp82, active compounds read low 1.02 and 0.997 | locus YPL241C, strain CIN2, active compounds read low 0.997 | locus YPL256C, strain CLN2, active compounds read low 0.996 and 1.06 | locus YPR119W, strain clb2, active compounds read low 1 | locus YPR141C, strain kar3, active compounds read low 0.992 | locus YPR163C, strain tif3, active compounds read low 0.995 | locus YPR167C, strain met16, active compounds read low 1 | strain wtn01, active compounds read low 1.04
